Source: PubChem BioAssay
Neddylation inh: blocks human cullin neddylation; P61081+Q13564; TR-FRET cullin neddylation, biochemical; inhibition, % at 25 µM; hit rate 0.58% among 360,000; in the data active = inhibition above about 36%
Target sequence (P61081 whole entry, looked up): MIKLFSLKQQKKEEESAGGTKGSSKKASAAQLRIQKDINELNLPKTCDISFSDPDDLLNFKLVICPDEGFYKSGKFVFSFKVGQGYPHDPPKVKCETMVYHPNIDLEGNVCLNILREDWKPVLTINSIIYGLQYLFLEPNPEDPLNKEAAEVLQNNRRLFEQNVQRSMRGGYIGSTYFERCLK
Target sequence (Q13564 whole entry, looked up): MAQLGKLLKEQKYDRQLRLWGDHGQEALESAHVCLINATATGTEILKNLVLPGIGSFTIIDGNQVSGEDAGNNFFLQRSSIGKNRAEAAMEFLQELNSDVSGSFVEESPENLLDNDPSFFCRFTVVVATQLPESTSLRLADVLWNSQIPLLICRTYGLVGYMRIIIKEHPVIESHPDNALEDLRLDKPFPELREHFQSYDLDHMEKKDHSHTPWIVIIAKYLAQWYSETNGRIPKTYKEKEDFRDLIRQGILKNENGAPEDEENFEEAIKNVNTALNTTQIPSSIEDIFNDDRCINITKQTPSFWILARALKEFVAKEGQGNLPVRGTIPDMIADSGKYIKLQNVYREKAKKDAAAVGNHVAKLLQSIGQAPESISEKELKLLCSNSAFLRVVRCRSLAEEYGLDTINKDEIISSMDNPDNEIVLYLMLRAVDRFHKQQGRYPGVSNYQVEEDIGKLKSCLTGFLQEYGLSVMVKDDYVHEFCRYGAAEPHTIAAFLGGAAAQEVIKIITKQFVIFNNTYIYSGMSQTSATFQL
SUMO1 PPI mod: SUMO1-SIM interaction modulation | P63165 | SUMO1 binding to a labelled peptide, TR-FRET, 1 h | inhibition, % at 20 µM | hit rate 0.33% among 360,000; in the data active = inhibition above about 37%
ATG4B inhibitor: inhibitors of human ATG4B cysteine protease; Q9Y4P1; ATG4B cleavage of LC3-PLA2, NBD-HPC fluorescence, 1 h; inhibition, % at 8.33 µM; hit rate 0.51% among 340,000; AID 504462
Rin1-Abl PPI inh: blocks binding of human Rin1 to Abl; P00519+Q13671; TR-FRET Rin1/Abl binding, biochemical; inhibition, % at 7.35 µM; hit rate 0.4% among 360,000; AID 588664; in the data active = inhibition above about 5%, passing the limit was not always enough
Neddyl inh conf: confirmation of human cullin neddylation inhibitors; shares compounds with Neddylation inh; TR-FRET cullin neddylation biochemical assay; calls only at 25 µM; hit rate 13% among 1,800;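 note: neddylation substrate is the cullin 1 ring ligase complex with SKP2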
* hit, by the source's call; i = inactive; / = no result given; + = active, no number. The list is not random: actives were taken first. Their share in the collection is about 1.7%. Cut-off read from the data, not from the text of the source, unless noted: active = inhibition above about 40%; inactive = the rest.

SMILES	Neddylation inh	SUMO1 PPI mod	ATG4B inhibitor	Rin1-Abl PPI inh	Neddyl inh conf
Cc1cccc(N2CCN(C(=O)c3cc4c(=O)n(C)c5ccccc5c4n3C)CC2)c1C	-13	10	4	0	/
NC1=Nc2cccc3cccc1c23	49*	-9	-1	0	i
O=C(NCc1cccc(Cl)c1)c1cc(COc2ccc3ncccc3c2)on1	-32	0	19	1	/
O=C(O)[C@@H]1Cc2c([nH]c3ccccc23)C2CCC(=O)N21 (some centres undefined)	52*	5	-4	2	i
O=c1[nH]cnc2sc3c(c12)CCN(Cc1ccccc1)C3	40*	3	-9	-2	i
O=C(Nc1ccccc1)Nc1nnc([C@H]2C[C@H](O)[C@@H](CO)O2)s1	0	-1	/	-2	/
COc1cccc(-c2cnc(C(O)c3ccc(Cl)cc3)[nH]2)c1 (centres undefined)	5	0	/	6	/
N#Cc1ccc(NC(=O)c2cc(=O)c3ccccc3o2)cc1	41*	-5	2	-2	i
CC(C)OC(=O)/C(=C/c1ccc2c(c1)c1ccccc1n2C)NC(=O)c1ccccc1	46*	1	0	-5	i
O=C1CCCC(O)=C1N=Nc1ccc2c(c1)OCO2	-116	-54	-5	-12	/
C=CCNc1ncnc2c1cnn2-c1ccc(OC)cc1	46*	1	3	1	i
CCOc1ccc2[nH]c(=O)c(CN(Cc3cccs3)C(CC)c3nnnn3C(C)(C)CC)cc2c1 (centres undefined)	45*	-2	-8	1	i
C=C(C)COC(=O)c1ccccc1C(=O)OCC1(C)CO1 (centres undefined)	-5	-1	6	2	/
FC(F)(F)c1cccc(-c2ccn3ncnc3n2)c1	41*	-2	2	1	i
O=C(NCc1cccnc1)c1cc(C2CCCCN2S(=O)(=O)c2cccs2)on1 (centres undefined)	0	-2	/	-1	/
O=C(NNC(=O)c1ccc2ccccc2c1O)NC1CCCCC1	41*	-4	3	-5	i
Cc1ccc(NC(=O)CSc2nnc(CN3CCOCC3)n2C)cc1C	13	-1	4	4	/
Cc1cccc(C(=O)OCC(=O)N2CCN(C(=O)c3ccco3)CC2)c1O	5	11	4	-2	/
COC(=O)c1cc(C(=O)N2CCN(c3cccc(C)c3C)CC2)cc([N+](=O)[O-])c1	-22	61*	0	2	/
Nn1cnc2c(ncn2C2OC(CO)C(O)C2O)c1=O (centres undefined)	1	-1	/	1	/
CN(Cc1ccccc1F)C(=O)CN1c2cccc3cccc(c23)S1(=O)=O	50*	-15	-6	2	+
Cn1c(=O)n(C)c2cc(S(=O)(=O)Nc3ccccc3C(=O)O)ccc21	42*	6	-2	-1	i
O=C(NCCO)c1ccc2c3n(nc2c1)-c1ccccc1CO3	35*	-22	0	1	i
O=C1OC(c2ccccc2)Sc2ccccc21 (centres undefined)	-12	4	48*	1	/
O=C(O)c1cccc(Nc2c3ccccc3nc3ccccc23)c1	41*	-19	0	-3	i
SMILES	Neddylation inh	SUMO1 PPI mod	ATG4B inhibitor	Rin1-Abl PPI inh	Neddyl inh conf
CCCc1ccc(C(O)c2ncc(-c3ccc(OC)cc3)[nH]2)cc1 (centres undefined)	16	2	/	-4	/
CCN(CC)CC(=O)Nc1sc(C)c(C)c1C(=O)c1ccc(C)cc1	-5	-4	2	-2	/
COc1ccc(-c2nnc(Nc3ccc(S(=O)(=O)Nc4nccs4)cc3)c3ccccc23)cc1	13	44*	-5	0	/
CCc1nn2c(N(C)CCO)cc(C)nc2c1-c1ccc(F)cc1	44*	1	-28	4	i
Cc1ccc(Cn2nc(C)c(NC(=O)CSc3nc4c(c(C(F)(F)F)n3)CCc3ccccc3-4)c2C)cc1	-27	-8	-11	-2	/
CCc1ccc(S(=O)(=O)Nc2c(NC3CCCCC3)c3ccccc3oc2=O)cc1	43*	0	32	2	+
COc1cc(N/N=C/c2ccc(N(C)C)cc2)ncn1	40*	-7	-4	1	/
CN(C)CCCNC(=O)C[C@H]1C[C@H](C(=O)N2CCCCC2)[C@@]2(C)c3[nH]c4cc(-c5ccco5)ccc4c3CCN2C1=O	48*	-18	10	-1	i
COc1ccc2nc3c(nc2c1)CCCC3	46*	-5	-4	5	+
O=C1NC[C@H](CCCCN2CCN(CCc3ccccc3)C(=O)C2=O)N(CCC2CCCCC2)C1=O	-10	2	/	/	/
O=C(C(=Cc1ccc(F)cc1)C(=O)c1ccccc1)c1ccccc1	-6	8	/	4	/
O=C1CCC/C(=N\NC(=O)c2ccc(CSc3cccc4cccnc34)cc2)C1	46*	-8	-8	0	i
COC(=O)c1ccc(CNC(=O)CC[C@H]2O[C@@H](n3cc(C)c(=O)[nH]c3=O)C[C@@H]2O)cc1	9	3	/	2	/
c1ccc(CN2CCC(N3CCC(N4CCCCCC4)CC3)CC2)cc1	7	-33	-2	1	/
COc1ccccc1NC(=O)Cn1nnc(C(=O)NCc2ccc3c(c2)OCO3)c1N	3	5	-9	4	/
COc1ccc(-c2nc3c4ccccc4ccn3c2CN2CCCCC2)cc1OC	42*	10	-2	-1	i
Cc1ccc(S(=O)(=O)NC(=O)C2(C)CCN2C(=O)Cc2ccc(C(C)(C)C)cc2)cc1 (centres undefined)	3	2	/	-2	/
COCCN1CCN(c2c(C)c(C)nc3cc(-c4cccc(OC)c4)nn23)CC1	24	-2	-10	0	/
CC(=O)Nc1cccc(NC(=O)CN2c3cccc4cccc(c34)S2(=O)=O)c1	43*	-14	-15	0	i
Nc1c(C(=O)Nc2ccccc2F)sc2nc(-c3cccnc3)ccc12	35	-5	3	-4	/
Brc1ccc(-c2ccc(/C=N/Nc3nc(N4CCOCC4)nc(N4CCOCC4)n3)o2)cc1	46*	-2	-8	2	i
Cc1cc(N2CCOCC2)nc2ccc(NC(=S)NC(C)C)cc12	50*	-1	-1	0	i
CCOCCn1c2ccccc2c2nc3ccccc3nc21	41*	-27	14	-4	i
Cc1nc2ccc(NC(=O)c3cccnc3)cc2s1	3	0	-3	2	/
CCN(CC)CC(O)CNc1ccnc2c(Cl)ccc(Cl)c12 (centres undefined)	-23	-22	-2	-2	/
SMILES	Neddylation inh	SUMO1 PPI mod	ATG4B inhibitor	Rin1-Abl PPI inh	Neddyl inh conf
O=C(COC(=O)c1ccccc1Cl)Nc1ccc2[nH]c(=O)[nH]c2c1	4	7	-4	-1	/
CN(C)CCN(Cc1cc2cc3c(cc2[nH]c1=O)OCO3)C(=S)NCc1ccco1	40*	-3	8	1	i
Cc1ccc(Cl)cc1NC(=O)C(=O)N/N=C/c1ccc2c(c1)OCO2	39*	2	-5	-1	i
CCCc1cc(-n2ccnc2C)n2c(nc3ccccc32)c1C#N	38*	-8	-2	-2	i
Cc1cc(-c2ccccc2)c2c3c(cn2n1)c(=O)n(C)c(=O)n3C	-13	-13	-6	-6	/
Clc1cccc(-c2cc3nc4c(c(N5CCOCC5)n3n2)CCCC4)c1	/	1	-2	0	/
